JMJD2A Tudor = qHTS Assay for Inhibitors of JMJD2A-Tudor Domain; Lysine-specific demethylase 4A (Homo sapiens), O75164; AlphaScreen JMJD2A-Tudor / H3K4me3 peptide binding; Potency, µM (doses to about 114 µM), without a hit: at the highest dose activity change, negative = inhibition, hits mostly inhibitors; actives 4.4% (n = 390,000); AID 504339, 2011; also: % is scaled to controls: 0 for no effect and ±100 for the full control effect; nearly all actives have a fitted effect of over 50% in size
G9a inh = qHTS Assay for Inhibitors of Histone Lysine Methyltransferase G9a; Histone-lysine N-methyltransferase EHMT2 (Homo sapiens), Q96KQ7; G9a H3K9 monomethylation, AlphaScreen, 2 h; Potency, µM (top dose mostly 102 µM), for the others: top-dose activity, negative = inhibition, usual class: inhibitors; actives 8.8% (n = 350,000); AID 504332, 2011; also: % is scaled to controls: 0 for no effect and ±100 for the full control effect; nearly all actives have a fitted effect of over 75% in size
Target sequence (Q96KQ7 913-1193 limits assumed): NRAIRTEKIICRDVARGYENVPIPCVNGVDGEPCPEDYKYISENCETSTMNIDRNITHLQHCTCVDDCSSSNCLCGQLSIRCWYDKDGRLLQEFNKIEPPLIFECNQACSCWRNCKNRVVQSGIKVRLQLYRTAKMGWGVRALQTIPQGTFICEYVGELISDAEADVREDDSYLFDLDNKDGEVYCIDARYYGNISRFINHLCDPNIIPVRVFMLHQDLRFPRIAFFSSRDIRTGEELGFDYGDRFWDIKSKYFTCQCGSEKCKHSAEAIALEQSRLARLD
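AlphaScreen detection with an anti-monomethyl H3K9 antibody quantified product after a 2 h room-temperature reaction containing 500 nM biotinylated H3K9 peptide, 20 µM SAM and 20 nM enzyme, which had been preincubated 15 min with compound.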
PLK1 PBD block = qHTS for Inhibitors of PLK1-PDB (polo-like kinase 1 - polo-box domain): Primary Screen; Potency, µM, without a hit: max response, negative = inhibition, usual class: inhibitors; Plk1 PBD binding of FITC phosphopeptide, fluorescence polarization; Serine/threonine-protein kinase PLK1 (Homo sapiens), P53350; actives 2.8% (n = 360,000); AID 720504, 2013; also: series mostly up to about 57 µM; % is scaled to controls: 0 for no effect and ±100 for the full control effect; nearly all actives have a fitted effect of over 65% in size
BAZ2B inh = qHTS Assay for Inhibitors of BAZ2B. AlphaScreen BAZ2B-H3K14Ac peptide displacement. Potency, µM (titrated, usually from 114 µM), without a hit: at the highest dose activity change, negative = inhibition, most hits filed as inhibitors. actives 4.4% (n = 360,000). AID 504333, 2011; also: % is scaled to controls: 0 for no effect and ±100 for the full control effect; nearly all actives have a fitted effect of over 60% in size
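Protein-peptide AlphaScreen: BAZ2B 50 nM, b-H3K14Ac 50 nM, 1x PBS pH 7.4 + 0.01% Tween-20. Preincubation 30 min RT; cpd 30 min RT (top 110 uM); beads 20 min RT, light-protected.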
HP1b binding inh = HTS for Inhibitors of HP1-beta Chromodomain Interactions with Methylated Histone Tails; Chromobox protein homolog 1 (Homo sapiens), P83916; AlphaScreen HP1-beta / biotin-H3K9me3 peptide binding; Potency, µM (titrated, usually from 114 µM), for inactives: top-dose activity change, negative = inhibition, actives largely listed as inhibitors; actives 0.56% (n = 390,000); also: nearly all actives have a fitted effect of over 70% in size
Target sequence (P83916 whole entry, looked up): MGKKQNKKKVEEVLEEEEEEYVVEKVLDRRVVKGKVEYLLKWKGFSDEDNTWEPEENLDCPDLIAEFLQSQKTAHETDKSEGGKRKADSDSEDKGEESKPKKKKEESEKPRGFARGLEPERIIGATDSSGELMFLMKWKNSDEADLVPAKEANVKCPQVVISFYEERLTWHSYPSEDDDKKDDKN
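AlphaScreen: HP1-beta (50 nM) preformed 30 min with biotin-H3(1-18)K9me3 peptide (50 nM) in PBS pH 7.4, 0.01% Tween-20. Compound added for 30 min at RT, then streptavidin donor/nickel chelate acceptor beads (10 ug/mL) for 30 min.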
VDR inhibitor = Inhibitors of the vitamin D receptor (VDR): qHTS; Vitamin D3 receptor (Homo sapiens), P11473; VDR-SRC2-3 peptide fluorescence polarization, 2 h; Potency, µM, inactives show max response, negative = inhibition, hits mostly inhibitors; actives 0.93% (n = 400,000); AID 504847, 2011; also: % is scaled to controls: 0 for no effect and ±100 for the full control effect
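Reagent solutions, kept cold and dark, are dispensed first; compounds are then pinned in at 23 nl, plates briefly spun, and incubated 2 h at ambient temperature. Inhibition of VDR–SRC2-3 peptide binding is read by fluorescence polarization.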
Active calls of the source: *; [ ] = remark or other dose. A selection: hits, their analogues and other compounds. The true share with any hit is near 11%. Calls follow the shape of the dose curve; as a rule, active = well fitted curve in the direction sought with a large enough effect; inconclusive = small, poorly fitted or top-dose-only effect, or another doubt; inactive = no such curve, though single readings can be large; an effect the other way counts as inactive or inconclusive. Potency is read from the fitted curve at half-maximal effect.

For Cc1ccc(C(OCC(O)CN2CCCCC2)c2ccccc2)cc1 (stereo not given) the results were JMJD2A Tudor -5%, G9a inh -1%, PLK1 PBD block 3%, BAZ2B inh 0%, HP1b binding inh 28% and VDR inhibitor 7%.
For O=C(O)[C@H](CC(=O)N1C[C@H]2CCCC[C@H]2C1)Cc1ccccc1 the results were G9a inh 5%[12.7 µM] and VDR inhibitor 6%.
Screening Cc1ccsc1/C=N/NC(=O)c1ccncc1 returned JMJD2A Tudor 4%, G9a inh 32%, PLK1 PBD block 2%, BAZ2B inh 1%, HP1b binding inh 33% and VDR inhibitor -3%.
`Cc1cccc(C(=O)Nc2ccc(C(=O)OCc3cc(=O)n4c(C)csc4n3)cc2)c1` gave JMJD2A Tudor inconclusive, G9a inh 5%[59 µM], BAZ2B inh 79µM*, HP1b binding inh 62% and VDR inhibitor 5%.
`COc1ccc2c(c1)-c1c(ssc1=S)C(C)(C)N2` gave JMJD2A Tudor 20µM*, G9a inh 7.9µM*, PLK1 PBD block -17%, BAZ2B inh 13µM*, HP1b binding inh 16µM* and VDR inhibitor -6%.
COc1ccc(N2CCN(c3ncnc4onc(-c5ccc(F)cc5)c34)CC2)cc1 was read as JMJD2A Tudor inconclusive, G9a inh 18µM*, BAZ2B inh -33%[57.1 µM], HP1b binding inh -1% and VDR inhibitor 18%.
Screening C/C(=N/NS(=O)(=O)c1ccc(Cl)cc1)c1ccncc1 returned JMJD2A Tudor 5%, PLK1 PBD block inconclusive, BAZ2B inh -12%, HP1b binding inh 30% and VDR inhibitor -19%.
O=C1[C@@H]2Cc3c([nH]c4ccccc34)C(c3cccc([N+](=O)[O-])c3)N2C(=O)CN1C1CCN(Cc2ccccc2)CC1 (stereo not given in full) was read as G9a inh 32%[0.501 µM] and BAZ2B inh 25µM*.
Screening CCN1CCN(C(CCc2ccccc2)C(=O)NC2CCCCC2)CC1 (stereo not given) returned PLK1 PBD block -4%.
Screening N#CCc1ccc(-c2cccc3nccn23)cc1 returned PLK1 PBD block 3%.
Screening Cc1ccc(S(=O)(=O)N(C)C(C)CCc2ccco2)cc1 (stereo not given) returned JMJD2A Tudor 2%, G9a inh 12%[12.7 µM], PLK1 PBD block -8%, BAZ2B inh 7%, HP1b binding inh 23% and VDR inhibitor inconclusive.
`C=CCNc1nc(C(=O)OCC(=O)c2ccc(C)c([N+](=O)[O-])c2)cs1` gave JMJD2A Tudor -24%, G9a inh 13%, PLK1 PBD block -18%, BAZ2B inh 50µM*, HP1b binding inh -13% and VDR inhibitor -27%.
For COc1ccc(C2c3ccc4ccccc4c3Oc3ncn(CCCO)c(=N)c32)cc1 (stereo not given) the results were JMJD2A Tudor -33%, G9a inh -13%[59 µM], PLK1 PBD block -3%, BAZ2B inh 71µM*, HP1b binding inh 7% and VDR inhibitor 23%.
O=[N+]([O-])c1ccc(/C=N\N2CCN(Cc3ccccc3Cl)CC2)cc1 was read as PLK1 PBD block -8%.
Screening CCOc1cc(/C=N\Nc2nc(Nc3ccccc3)nc(N3CCOCC3)n2)ccc1OC(=O)c1ccco1 returned JMJD2A Tudor -26%, G9a inh inconclusive, PLK1 PBD block -1%, BAZ2B inh inconclusive, HP1b binding inh 18% and VDR inhibitor 2%.

Bioassay records deposited in PubChem by National Center for Advancing Translational Sciences (NCATS).
